Data on 102 sequences can be found in a collection of fitness landscapes (doi:10.1038/s41467-024-54723-y).

The full ranking holds about 18,000 sequences; the median of “TetR repression strength (sort-seq, GFP reporter)” is about 0.23, and the highest 2% start at about 0.68. The entries come from a sample that favours the highest values as a whole.

Sequence of TetR (class B, Tn10) (P04483 whole entry): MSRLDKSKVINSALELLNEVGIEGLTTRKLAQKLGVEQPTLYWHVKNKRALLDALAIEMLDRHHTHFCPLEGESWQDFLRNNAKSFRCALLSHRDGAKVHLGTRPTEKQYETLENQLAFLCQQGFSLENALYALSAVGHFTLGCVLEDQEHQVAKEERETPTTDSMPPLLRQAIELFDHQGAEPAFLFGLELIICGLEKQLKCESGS

In the experiment the target is TetR (class B, Tn10) (UniProt P04483). Description: TetR repression strength (sort-seq, GFP reporter) (relative to tetO2 = 1); higher = stronger repression. As to conditions: E. coli. The method, boiled down:
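Escherichia coli SIG10-MAX cells carried a low-copy plasmid library in which eight operator positions were randomized between a constitutive promoter and sfGFP, and TetR was expressed constitutively. After 5 h of growth at 37 °C in LB with 50 µg/mL chloramphenicol, 10^6 cells were FACS-sorted into 13 fluorescence bins, and each bin was Illumina-sequenced. Repression strength was the top bin index plus one minus the read-weighted mean bin, divided by the value for the unaltered operator. Across three independent transformations, only library members with ≥30 reads in every replicate and a CV ≤0.5 were averaged.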
In turn, TCCCCGCGAGTAGGAGAGA gave a TetR repression strength of 0.405.
For the sequence TCCCTTTCAGTAGCGGAGA, the TetR repression strength came out at 0.798.
As for TCCCAAGGAGTAGGAGAGA, the TetR repression strength was 0.119.
TCCCGACGAGTAGCAGAGA showed a TetR repression strength of 0.486.
TCCCGAGTAGTGAGGGAGA yielded a TetR repression strength of 0.242.
TCCCTACCAGTCGGAGAGA yielded a TetR repression strength of 0.278.
With TCCCTAGGAGTTAGGGAGA, the TetR repression strength stood at 0.979.
Then TCCCTTTGAGTATGGGAGA, with 0.0551; and TCCCGGACAGTGCCAGAGA, with 0.402; and TCCCTTTGAGTCTATGAGA, with 0.804.
As for TCCCGGGGAGTCTGGGAGA, the TetR repression strength came out at 0.179.
The sequence TCCCTTATAGTCGCGGAGA displayed a TetR repression strength of 0.142.
As for TCCCATACAGTGCGCGAGA, the figure is 0.394; as for TCCCTGCCAGTGATAGAGA, 0.646.
In turn, TCCCGATAAGTAGCGGAGA had a TetR repression strength of 0.234.
Then TCCCCTCTAGTAGGTGAGA, with 0.12; and TCCCACCCAGTGGTAGAGA, with 0.357; and TCCCGAGGAGTGCCAGAGA, with 0.547.
In turn, TCCCACATAGTAAGTGAGA registered a TetR repression strength of 0.207.
For the sequence TCCCTATCAGTTACGGAGA, the TetR repression strength worked out at 0.484.
As for TCCCACGGAGTGTGGGAGA, the figure is 0.15; as for TCCCCAGCAGTGCTTGAGA, 0.311.
Consider TCCCGATAAGTTGCGGAGA, for which the TetR repression strength came out at 0.185.
TCCCGATCAGTTATAGAGA returned a TetR repression strength of 0.579.
On to TCCCGTGGAGTGGCCGAGA, for which the TetR repression strength is 0.159.
As for TCCCCAGCAGTGATTGAGA, the figure is 1.1; as for TCCCACAGAGTAATGGAGA, 0.108; as for TCCCATTCAGTGATCGAGA, 0.731.
Then TCCCTGCGAGTATTTGAGA, with 0.391; and TCCCTGCGAGTCGGTGAGA, with 0.245.
For the sequence TCCCGAGCAGTATCGGAGA, the TetR repression strength was 0.138.
For the sequence TCCCATGTAGTCCTGGAGA, the TetR repression strength is 0.341.
As for TCCCTTTGAGTATGCGAGA, the figure is 0.127.
As for TCCCCCTCAGTTGATGAGA, the figure is 0.262; as for TCCCGGATAGTCTTTGAGA, 0.125.
Consider TCCCTATCAGTGGGTGAGA, for which the TetR repression strength was found to be 0.554.
For the sequence TCCCACGTAGTGCAAGAGA, the TetR repression strength is 0.62.
Then TCCCACCAAGTCAATGAGA, with 0.943; and TCCCGTCTAGTAGCAGAGA, with 0.634; and TCCCCTGGAGTCCTGGAGA, with 0.439.
TCCCTTACAGTTCCAGAGA showed a TetR repression strength of 0.363.
Sequence TCCCAAACAGTGACAGAGA had a TetR repression strength of 0.622.
In the case of TCCCGGGGAGTGTTAGAGA, the TetR repression strength was found to be 0.247.
For TCCCGATTAGTAAGGGAGA, the TetR repression strength came to 0.207.
Regarding TCCCTGTGAGTCGCGGAGA, the TetR repression strength turned out to be 0.327.
Then TCCCAGCAAGTGAGTGAGA, with 0.201; and TCCCCAATAGTTAGGGAGA, with 0.699; and TCCCCCAAAGTGAAGGAGA, with 0.104.
As to TCCCGAGCAGTGACAGAGA, the TetR repression strength turned out to be 0.736.
As for TCCCATCAAGTTAATGAGA, the TetR repression strength came out at 0.0658.
TCCCGCGGAGTGTAAGAGA had a TetR repression strength of 0.256.
In turn, TCCCTGCGAGTGATAGAGA came in with a TetR repression strength of 0.618.
The sequence TCCCTTTGAGTTTTTGAGA gave a TetR repression strength of 0.506.
Consider TCCCGTTAAGTGCCTGAGA, for which the TetR repression strength came out at 0.419.
Turning to TCCCGATGAGTGTGGGAGA, the TetR repression strength is 0.221.
Sequence TCCCGGGGAGTGACTGAGA returned a TetR repression strength of 0.143.
Take TCCCTTTCAGTGAGTGAGA: the TetR repression strength was 0.488.
As to TCCCTTTGAGTAAGTGAGA, the TetR repression strength is 1.15.
As to TCCCTAGAAGTACTAGAGA, the TetR repression strength was 0.152.
With TCCCGAGCAGTGAGTGAGA, the TetR repression strength turned out to be 0.507.
As to TCCCGGTCAGTGGTGGAGA, the TetR repression strength turned out to be 0.24.
The sequence TCCCTGTCAGTGATAGAGA showed a TetR repression strength of 0.863.
As to TCCCGTCTAGTTCTAGAGA, the TetR repression strength was 0.36.
TCCCGGCGAGTCGTTGAGA registered a TetR repression strength of 0.801.
Sequence TCCCGCCAAGTCCCTGAGA returned a TetR repression strength of 0.389.
As for TCCCATGGAGTACTGGAGA, the TetR repression strength worked out at 0.0311.
Take TCCCCAAAAGTTTGTGAGA: the TetR repression strength came out at 0.0341.
Sequence TCCCTTGGAGTGGTAGAGA gave a TetR repression strength of 0.172.
As for TCCCTAGTAGTGCTTGAGA, the TetR repression strength was 0.594.
As to TCCCGTGGAGTCGTGGAGA, the TetR repression strength worked out at 0.209.
TCCCGTGTAGTTGGAGAGA returned a TetR repression strength of 0.191.
TCCCTAACAGTGGAAGAGA yielded a TetR repression strength of 0.299.
As for TCCCATTGAGTTGCTGAGA, the figure is 0.153.
Consider TCCCCCCAAGTTGATGAGA, for which the TetR repression strength worked out at 0.369.
As for TCCCATACAGTCGTAGAGA, the figure is 0.0752; as for TCCCGGGTAGTCGAGGAGA, 0.313; as for TCCCAGTAAGTGGGGGAGA, 0.196.
TCCCGGCTAGTCGTTGAGA gave a TetR repression strength of 0.89.
TCCCTAAAAGTGGGAGAGA returned a TetR repression strength of 0.203.
Then TCCCTCGAAGTAGAAGAGA, with 0.297.
Then TCCCTCCCAGTGGAAGAGA, with 0.491; and TCCCGTGAAGTGGGCGAGA, with 0.0935; and TCCCAATCAGTGACAGAGA, with 0.723.
In turn, TCCCTATCAGTGCGTGAGA showed a TetR repression strength of 0.546.
In turn, TCCCAGCGAGTTAGAGAGA showed a TetR repression strength of 0.815.
Take TCCCGAGGAGTTAACGAGA: the TetR repression strength was determined as 0.535.
TCCCGCTGAGTTAGAGAGA had a TetR repression strength of 0.0464.
TCCCCGGGAGTGAGGGAGA came in with a TetR repression strength of 0.13.
As for TCCCCTTTAGTGCCTGAGA, the TetR repression strength stood at 0.523.
Turning to TCCCTTCCAGTTCACGAGA, the TetR repression strength was 0.325.
As for TCCCTTATAGTGGGGGAGA, the figure is 0.161; as for TCCCGGTCAGTCTGCGAGA, 0.194; as for TCCCGATTAGTAGGGGAGA, 0.844.
With TCCCGGGTAGTTAATGAGA, the TetR repression strength was 1.
In the case of TCCCATCGAGTACTGGAGA, the TetR repression strength was 1.02.
As for TCCCCAACAGTCTTGGAGA, the figure is 0.692.
For TCCCCGTGAGTCAGAGAGA, the TetR repression strength stood at 0.963.
Then TCCCCAGTAGTTGGTGAGA, with 0.114; and TCCCTGCTAGTGATCGAGA, with 0.745.
On to TCCCGCCGAGTCGAGGAGA, for which the TetR repression strength was determined as 0.36.
TCCCATCGAGTCTGAGAGA registered a TetR repression strength of 0.218.
As for TCCCAGGAAGTCGTTGAGA, the figure is 0.
